Experimental data published in PubChem BioAssay AID1986 (Sanford-Burnham Center for Chemical Genomics, 2009).
Out of some 290,000 compounds screened, about 890 (0.31%) were called active. Cut-off read from the data, not from the text of the source: active = inhibition mostly above about 52% (no sharp cut-off); inactive = mostly below about 76%. The entries come from a sample that favours actives as a whole.

Experiment: cell-free HIV fusion peptide-binding blockers – biochemical, uHTS, fluorescence dequenching, primary screen (AID 1986)
Conditions: 30 min, stronger effect = higher value
[1] = measured here: repeat confirmation average inhibition, at 18.6 µM

SMILES: COc1ccc(/C=c2\sc3nc(-c4ccccc4OC)nn3c2=O)c(OC)c1
- inhibition (at 20 µM): 11.2% (inactive)

SMILES: O=C(/C=C/c1c[nH]c2ccccc12)c1ccccc1
- inhibition (at 20 µM): -2.9% (inactive)

SMILES: O=C(Nc1ccccc1C(=O)O)c1cccc(C(=O)Nc2ccccc2C(=O)O)c1
- inhibition (at 20 µM): 34.2% (inactive)

SMILES: NS(=O)(=O)c1ccc(-c2ccc(C=C3C(=O)c4ccccc4C3=O)o2)cc1
- inhibition (at 20 µM): 1.7% (inactive)

SMILES: CCN(CC)Cc1c(O)ccc2c(=O)c(-c3ccccc3)coc12
- inhibition (at 20 µM): -1.9% (inactive)

SMILES: Cc1cccc(C)c1OCc1cc(C(=O)NCc2ccc(Cl)s2)no1
- inhibition (at 20 µM): 0.7% (inactive)

SMILES: CCOc1ccc2cc(C(=O)NCc3ccccc3)c(=N)oc2c1
- inhibition (at 20 µM): 0.1% (inactive)

SMILES: Cc1ccc(/C=C2\SC(=S)N(Cc3ccccc3)C2=O)o1
- inhibition (at 20 µM): -3.6% (inactive)

SMILES: Cc1cc2c(n1-c1ccc(C(=O)O)cc1)CCCCC2
- inhibition (at 20 µM): 57.7% (active)

SMILES: CCOc1ccc2nc(NC(=O)CSc3ccccc3)sc2c1
- inhibition (at 20 µM): 2.6% (inactive)

SMILES: COc1cc(OC)cc(C(=O)n2nc(C)cc2C)c1
- inhibition (at 20 µM): -0.7% (inactive)

SMILES: COc1cc2c(cc1OC)CN(C(=O)c1sc(-c3cnccn3)nc1C)CC2
- inhibition (at 20 µM): 0.1% (inactive)

SMILES: O=[N+]([O-])c1nn(-c2ccc3c(c2)OCCO3)n(O)c1=NCc1ccccc1Cl
- inhibition (at 20 µM): 1.5% (inactive)

SMILES: COc1cc(C=C(c2nc3ccccc3s2)c2nc3ccccc3s2)cc(OC)c1O
- inhibition (at 20 µM): 26.6% (inactive)

SMILES: COc1ccc(C(=O)Nc2ccnn2C2CCN(C(=O)c3cnsn3)CC2)cc1
- inhibition (at 20 µM): -1.2% (inactive)

SMILES: CN(C)c1cccc(C(=O)NNC(=S)NC2CC3CCC2C3)c1 (centres undefined)
- inhibition (at 20 µM): -1.9% (inactive)

SMILES: CS(=O)(=O)N(CC(=O)Nc1ccccc1C(=O)N1CCCC1)c1ccccc1Br
- inhibition (at 20 µM): -0.2% (inactive)

SMILES: Cc1cc(NC(=O)COC(=O)CCS(=O)(=O)c2ccc(Cl)cc2)no1
- inhibition (at 20 µM): 1.1% (inactive)

SMILES: NS(=O)(=O)c1ccc(Nc2nc3ccccc3nc2NS(=O)(=O)c2cccc([N+](=O)[O-])c2)cc1
- inhibition (at 20 µM): 69.6% (active)

SMILES: Cc1cccn2c(=O)c3cc(C(=O)NCc4cccnc4)c(=N)n(C)c3nc12
- inhibition (at 20 µM): -1.4% (inactive)

SMILES: Cc1ccc(OCC(=O)N/N=C\c2ccc(C)o2)c(C)c1
- inhibition (at 20 µM): 0.1% (inactive)

SMILES: O=C(Nc1nc(-c2ccccc2)cs1)c1ccccc1NS(=O)(=O)c1ccc(F)cc1
- inhibition (at 20 µM): 71.5% (active)

SMILES: O=Cc1cn(CCC(=O)O)nc1-c1cccc(Br)c1
- inhibition (at 20 µM): 1.1% (inactive)

SMILES: O=C(Nc1nnc(C2CC2)s1)C1COc2ccccc2O1 (centres undefined)
- inhibition (at 20 µM): -2.5% (inactive)

SMILES: COc1ccc(OC)c(C(=O)c2c(C)oc3cc([N+](=O)[O-])c(O)c([N+](=O)[O-])c23)c1
- inhibition (at 20 µM): -0.7% (inactive)

SMILES: COc1ccccc1NS(=O)(=O)c1cccc(NC(=O)Nc2ccccc2)c1
- inhibition (at 20 µM): 1.4% (inactive)

SMILES: Cc1ccc(CNC(=O)C2CCN(C(=O)c3cccc(Cl)c3)CC2)cc1
- inhibition (at 20 µM): 1.1% (inactive)

SMILES: Cc1ccc(C)c(NC(=O)CSc2nnc(CNC(=O)c3ccco3)n2C)c1
- inhibition (at 20 µM): -1.8% (inactive)

SMILES: CC(C)CC1=C/C(=C/c2ccc(-c3ccccc3)o2)C(=O)O1
- inhibition (at 20 µM): 51.7% (active)

SMILES: COC(=O)c1ccc(COc2ccc(/C=N/Nc3cccc(C(=O)O)c3)cc2)cc1
- inhibition (at 20 µM): 58.9% (active)

SMILES: COc1cc(/C=C2\C(=O)NN(c3ccc(C)cc3)C2=O)cc([N+](=O)[O-])c1O
- inhibition (at 20 µM): 38% (inactive)

SMILES: Cc1ccc(S(=O)(=O)CCSc2cccc(C(=O)O)c2)cc1
- inhibition (at 20 µM): 0.9% (inactive)

SMILES: COc1cc(/C=c2\sc3nc(=O)c(-c4ccccc4)nn3c2=O)ccc1OCCC(C)C
- inhibition (at 20 µM): 62.3% (inactive)
- inhibition [1]: 39.1%

SMILES: CC(C)CNS(=O)(=O)c1cc(C(=O)N2CCOCC2)c(Cl)cc1Cl
- inhibition (at 20 µM): 1.1% (inactive)

SMILES: O=C1CN(/N=C/c2ccc([N+](=O)[O-])o2)C(=O)N1
- inhibition (at 20 µM): 146% (inactive)

SMILES: O=C1NC(=S)/C(=C\c2ccc(-c3ccccc3Cl)o2)S1
- inhibition (at 20 µM): 70.7% (inactive)
- inhibition [1]: 0.5%

SMILES: Cc1cccc(N=Nc2c(O)[nH]c3ccc(Br)cc23)c1
- inhibition (at 20 µM): 13.9% (inactive)

SMILES: Cc1ccc(S(=O)(=O)/N=C2/NC(=O)/C(=C/c3ccncc3)S2)cc1
- inhibition (at 20 µM): 0.8% (inactive)

SMILES: O=C(Cc1ccc(Cl)cc1)NCC(=O)N1CCN(c2ccccc2)CC1
- inhibition (at 20 µM): 0.4% (inactive)

SMILES: O=C(Cn1cccc1C(=O)c1ccccc1)NCc1ccc2c(c1)OCO2
- inhibition (at 20 µM): -0.1% (inactive)

SMILES: Cc1nn(-c2ccccc2)c(N2CCCC2)c1/C=N/Nc1ccc(S(=O)(=O)Nc2ccccc2)cc1[N+](=O)[O-]
- inhibition (at 20 µM): -3.9% (inactive)

SMILES: COc1ccccc1/C=C/C=N/n1c(-c2ccncc2)n[nH]c1=S
- inhibition (at 20 µM): 1.2% (inactive)

SMILES: Cc1cccc(NC(=O)CN2C(=O)N/C(=C/c3ccc(-c4cccc(C(=O)O)c4C)o3)C2=O)c1
- inhibition (at 20 µM): 28.4% (inactive)

SMILES: Cc1ccc2c(c1C)NC(C(=O)O)C1CC=CC21 (centres undefined)
- inhibition (at 20 µM): 43.9% (inactive)

SMILES: CCn1c(=O)c2c(nc3n2CCCN3CCc2ccc(OC)c(OC)c2)n(C)c1=O
- inhibition (at 20 µM): -0.3% (inactive)

SMILES: O=C(CN1C(=O)/C(=C/c2ccco2)SC1=S)Nc1ccc(C(=O)O)c(O)c1
- inhibition (at 20 µM): 76.4% (active)

SMILES: COc1ccc(OC)c(CNC(=O)CCC(=O)N2Cc3cccc(OC)c3Oc3ncccc32)c1
- inhibition (at 20 µM): 1.2% (inactive)

SMILES: Cc1ccc(C2C3CSCC=C3C(C#N)=C(N)C2(C#N)C#N)cc1 (centres undefined)
- inhibition (at 20 µM): 22.2% (inactive)

SMILES: C(=C\c1ccco1)/C1=NN(c2ccccc2)C(c2ccco2)C1 (centres undefined)
- inhibition (at 20 µM): 81.8% (active)

SMILES: CSc1nnc(-c2ccccc2N=Cc2c(C)[nH]n(-c3ccccc3)c2=O)c(=O)[nH]1
- inhibition (at 20 µM): 6% (inactive)

SMILES: COc1ccc2nc3cc(Cl)ccc3c(C#N)c2c1
- inhibition (at 20 µM): 3.4% (inactive)

SMILES: Cn1cnnc1SCC(=O)N1CCc2ccccc21
- inhibition (at 20 µM): -0.4% (inactive)

SMILES: COc1ccc(S(=O)(=O)/N=C2/NC(=O)/C(=C\c3cc(OC)c(OC)cc3[N+](=O)[O-])S2)cc1
- inhibition (at 20 µM): 27.4% (inactive)

SMILES: O=C1/C(=C/c2cccs2)CCC/C1=C\c1cccs1
- inhibition (at 20 µM): 31.9% (inactive)

SMILES: CCC1=NN2C(=N)/C(=C/c3ccc(OS(=O)(=O)c4ccc(C)cc4)c(OC)c3)C(=O)N=C2S1
- inhibition (at 20 µM): 46.6% (inactive)

SMILES: O=C(O)c1ccc(-c2nc3ccccc3s2)o1
- inhibition (at 20 µM): 1.8% (inactive)

SMILES: CCCC1=NN2C(=N)/C(=C\c3ccc(SCc4ccco4)o3)C(=O)N=C2S1
- inhibition (at 20 µM): -0.5% (inactive)

SMILES: CCCN1C(=O)/C(=C/c2c(N3CCNC(=O)C3CC(=O)OCC)nc3c(C)cccn3c2=O)SC1=S (centres undefined)
- inhibition (at 20 µM): 146% (inactive)

SMILES: Cc1cc2oc(=O)cc(-c3cc4ccccc4o3)c2cc1O
- inhibition (at 20 µM): 21% (inactive)

SMILES: CCOc1ccc(C(=O)Nc2ccc3c(c2)C(=O)NC3=O)cc1
- inhibition (at 20 µM): 2.2% (inactive)

SMILES: Cc1c(N=C2N=C(NC(=O)Nc3ccc(Cl)cc3)c3ccccc32)c(=O)n(-c2ccccc2)n1C
- inhibition (at 20 µM): 137% (inactive)

SMILES: O=C1C=C(N2CCCCCC2)C(=O)N1c1ccc(Cl)cc1
- inhibition (at 20 µM): -1.8% (inactive)

SMILES: COc1cc(OC)c(OC)cc1/C=C1\Oc2cc(OCC(=O)N3Cc4ccccc4C[C@H]3C(=O)O)ccc2C1=O
- inhibition (at 20 µM): 123% (active)
- inhibition [1]: 106%

SMILES: COc1cccc(OC)c1OCCCOc1ccc([N+](=O)[O-])cc1Cl
- inhibition (at 20 µM): 1.3% (inactive)

SMILES: CC(/C=C1\SC(=S)N(NS(=O)(=O)c2ccc(C)cc2)C1=O)=C\c1ccccc1
- inhibition (at 20 µM): 56.5% (active)

SMILES: COCCN1C(=O)N(c2cccc(C)c2)C(=O)C1CC(=O)Nc1cc(OC)cc(OC)c1 (centres undefined)
- inhibition (at 20 µM): 0.1% (inactive)

SMILES: COC(=O)c1cc(S(=O)(=O)NCCc2ccc(Cl)cc2)c[nH]1
- inhibition (at 20 µM): 1.3% (inactive)

SMILES: CC1=CC(=C(C#N)c2nc3ccccc3s2)C=C(C)N1c1ccc(F)cc1
- inhibition (at 20 µM): 66.4% (active)

SMILES: CC(/C=C1\SC(=S)N(NS(=O)(=O)c2ccccc2)C1=O)=C\c1ccccc1
- inhibition (at 20 µM): 40.6% (inactive)

SMILES: CCOc1ccc(/C=C2/SC(=S)N(C(C(=O)O)c3ccccc3)C2=O)cc1OCC (centres undefined)
- inhibition (at 20 µM): 56.2% (active)

SMILES: Cc1ccsc1/C=C/C1=Cc2c(sc(NC(=O)CSc3n[nH]c(N)n3)c2C#N)C(C)(C)C1
- inhibition (at 20 µM): 2.6% (inactive)

SMILES: Cc1ccc(C=C2C(Cl)=C(Cl)C(Cl)=C2Cl)cc1
- inhibition (at 20 µM): 53.9% (active)

SMILES: Cc1ccccc1-c1cc(=O)c2c(O)cccc2o1
- inhibition (at 20 µM): -1.7% (inactive)

SMILES: COc1ccc(N2CC(C(=O)NCCc3c[nH]c4ccccc34)CC2=O)cc1 (centres undefined)
- inhibition (at 20 µM): 0.2% (inactive)

SMILES: O=c1c2cn[nH]c2[nH]c(=S)n1-c1ccccc1
- inhibition (at 20 µM): 1.4% (inactive)

SMILES: CC[n+]1c(/C=C/c2c[nH]c3ccccc23)ccc2cc(C)ccc21
- inhibition (at 20 µM): 142% (inactive)

SMILES: CC(C)C1/C(=N/O)CC(c2ccccc2)NC1c1ccccc1 (centres undefined)
- inhibition (at 20 µM): 0% (inactive)

SMILES: COc1cccc(NC(=O)Cc2c(O)c3ccccc3[nH]c2=O)c1
- inhibition (at 20 µM): -2.3% (inactive)

SMILES: Cn1nc(C(F)(F)F)cc1-c1ccc(/C=C(\C#N)C(=O)c2cccc(C(F)(F)F)c2)s1
- inhibition (at 20 µM): 55.2% (active)

SMILES: O=[N+]([O-])c1ccc(/C=N\NS(=O)(=O)c2ccc(F)cc2)o1
- inhibition (at 20 µM): 1.3% (inactive)

SMILES: O=S(=O)(Nc1ccc(-c2csc(-c3ccccc3)n2)cc1)c1ccc(F)cc1
- inhibition (at 20 µM): 0% (inactive)

SMILES: CCCCNC(=O)CNC(=S)N(Cc1ccc(C)cc1)Cc1ccco1
- inhibition (at 20 µM): 2.5% (inactive)

SMILES: CC1C/C(=C/c2cccs2)C(=O)/C(=C/c2cccs2)C1 (centres undefined)
- inhibition (at 20 µM): 68.1% (active)

SMILES: O=c1c(-c2ccccc2)coc2c(CN3CCCCC3)c(O)ccc12
- inhibition (at 20 µM): 0.2% (inactive)

SMILES: Oc1[nH]c2ccc(Br)cc2c1N=Nc1ccc(F)cc1
- inhibition (at 20 µM): 164% (inactive)

SMILES: COc1ccc(OC)c2[nH]c(=O)c(CCNC(=O)c3ccc(S(=O)(=O)N4CCCCC4)cc3)cc12
- inhibition (at 20 µM): -1.4% (inactive)

SMILES: O=C(CCCl)Nc1cc(SCCO)cc([N+](=O)[O-])c1
- inhibition (at 20 µM): 0.1% (inactive)

SMILES: COc1cccc2c(C)c(C(=O)O)[nH]c12
- inhibition (at 20 µM): 67.9% (active)

SMILES: Cc1ccc(/C=C(\C#N)C(=O)NC(C)c2ccccc2)o1 (centres undefined)
- inhibition (at 20 µM): 0.2% (inactive)

SMILES: CCN(CC)c1ccc(/C=C/c2cccc[n+]2C)c(OC)c1
- inhibition (at 20 µM): 77.3% (active)
- inhibition [1]: 63.6%
